Screens as filed in PubChem.
FMDV Renilla = Primary qHTS Assay for Foot and Mouth Disease Virus Antivirals against NCGC Sytravon and CBC Compound Libraries: Renilla Luciferase Signal; FMDV replicon cells, Renilla luciferase signal; Potency, µM (series often up to 57.5 µM), for inactives: top-dose activity change, negative = inhibition, most hits filed as inhibitors; AID 1745857, 2022; 120,000 tested, 0.32% active; note: nearly all actives have a fitted effect of over 55% in size
FMDV antiviral = Primary qHTS Assay for Foot and Mouth Disease Virus Antivirals against NCGC Sytravon and CBC Compound Libraries: Firefly Luciferase Signal. FMDV antiviral cell assay, firefly luciferase signal. Potency, µM (top dose mostly 57.5 µM), inactives show at the highest dose activity change, negative = inhibition, actives largely listed as inhibitors. 120,000 tested, 0.23% active; note: nearly all actives have a fitted effect of over 60% in size
* hit, by the source's call; ? = inconclusive; [ ] = another dose, or the depositor's remark. An excerpt weighted towards active compounds, which were near 0.4% of everything screened. Calls come from the whole dose curve. % is set by controls: 0 for no effect and ±100 for the full control effect; potency is the fitted concentration of half-maximal effect.

SMILES	FMDV Renilla	FMDV antiviral
CCc1ccc(NC(=O)c2sc3nc4c(cc3c2N)CN(C(C)C)CC4)cc1	25µM*	0%
CCOc1ccc(/C=C(\C)[N+](=O)[O-])cc1	-27%	?
CCCCOC(=O)c1ccc(NC(=O)c2ccc3c(c2)CCCN3S(C)(=O)=O)cc1	22µM*	28µM*
C=C(C)Cn1c(N2CCN(Cc3ccccc3)CC2)nc2c1c(=O)[nH]c(=O)n2C	-1%	1%
CC(C)C(=O)Nc1ccc(NC(=O)C(Cl)(Cl)Cl)cc1	5%	92%
Cc1ccc(-c2cc(C(=O)OC(C)C(=O)NC(=O)NC3CCCC3)c3ccccc3n2)o1 (stereo not drawn)	32%	91%
Cn1c(=O)c2c(ncn2CC(=O)Nc2nc(-c3cccc4ccccc34)cs2)n(C)c1=O	-7%	130%
CCOC(=O)c1ccc(Oc2nc(C)nc3c2oc2ccccc23)cc1	-12%	17%
CC(=O)c1c(C)[nH]c(C(=O)C(C)OC(=O)c2c(F)cccc2F)c1C (stereo not drawn)	4%[1.06 µM]	0%
CCCCNC(=O)CCc1c(C)nc2cc(-c3ccccc3)nn2c1C	-15%	1.8µM*
Cc1cccc(-n2nnnc2Sc2nnnn2-c2ccccc2)c1C	?	-27%
COC(=O)C1=C(C)OC(N)=C(C#N)C1c1ccc(-c2ccccc2)cc1 (stereo not drawn)	-2%	0%
CC(=O)c1ccc(Oc2nc(C)nc3c2oc2ccccc23)cc1	2.8µM*	?
CCOc1cc(/C=C(/C#N)C(=O)Nc2ccccc2C(=O)O)ccc1OC	-7%[1.06 µM]	236%
Cc1cccc(C)c1-n1nnnc1SCn1nnc2ccccc2c1=O	18µM*	20µM*
COc1cc(OC)c(NC(=O)NCc2ccc3c(c2)CCN3C(C)=O)cc1Cl	-4%	-9%
CC1CCC(COC(=O)C[N+]2(C)CCCCC2)C(C)C1 (stereo not drawn)	-9%	-10%
COc1cc2c(cc1OC)C(c1ccccc1)N(CC(=O)Nc1ccc(C(N)=O)cc1)CC2 (stereo not drawn)	-18%	-13%
COc1ccc(-c2nc(CSCC(=O)NCc3cccnc3)c(C)o2)cc1	-14%	14µM*
CCOC(=O)CCc1c(C)c2ccc(OCC(=O)C(C)(C)C)c(C)c2oc1=O	18%	2.8µM*
CCOC(=O)c1ccc(NS(=O)(=O)c2cc(Br)cc3c2N(C(C)=O)C(C)C3)cc1 (stereo not drawn)	121%	20µM*
CCc1ccc(CN2CCc3nc(N4CCN(c5ccccc5F)CC4)ncc3C2)cc1	-13%	-1%
Cc1cc(C)cc(NC(=O)Cn2c(=O)oc3cc(S(=O)(=O)N4CCCC4)ccc32)c1	-1%	0%
CCOC(=O)N1CCc2c(sc(NCc3ccc(OCC)cc3)c2C(=O)Nc2ccc(OC)cc2OC)C1	24%	25µM*
COc1cc(OC)cc(-c2cc3nc(C)c(CCC(=O)Nc4ccccc4OC)c(C)n3n2)c1	-12%	3.2µM*
SMILES	FMDV Renilla	FMDV antiviral
CCCN(CC)c1ccc(/C=N/NC(=S)Nc2ccc(C)cc2)cc1	46%	17%
CCOc1ccccc1C(=O)Nc1c(NCc2ccccc2)c2ccccc2oc1=O	33%	15%
CC(=O)c1cccc(NS(=O)(=O)c2ccc(-c3cnc(C4CC4)o3)cc2)c1	-21%	8.9µM*
Cc1ccccc1OCC(O)Cn1c(=N)n(CCN2CCCCC2)c2ccccc21 (stereo not drawn)	-4%	-7%
N#Cc1cccnc1Sc1ccc(F)c(Cl)c1	22%	0%
CCCc1nc(Cn2cnc3c2c(=O)n(C)c(=O)n3C)cs1	10µM*	10µM*
Cc1cccc(N2NC3(CCCCC3)NC2=S)c1C	12%[1.06 µM]	-6%
CCOc1ccc(C(=O)Nc2ccc3c(c2)N(C(C)=O)CCC3)cc1OCC	4%	?
CCN1C(=O)c2ccccc2Sc2ccc(NC(=O)Cc3ccc(OC)c(OC)c3)cc21	-7%	-3%
CC(NC(=O)c1ccc(-c2ccco2)cc1)c1ccccc1 (stereo not drawn)	25%	36%
COc1ccc(-c2c(C(F)(F)F)oc3cc(OS(C)(=O)=O)ccc3c2=O)cc1OC	?	3.5µM*
COc1cc(-c2c(C#N)c(N)nc3c2CN(C)CC3)cc(OC)c1OC	-1%	11%
C=CCSC1=N/C(=C\c2ccc(C(C)C)cc2)C(=O)S1	0%	-3%
CCC1(CC)NC(=O)N(Cc2coc(-c3cccc(F)c3)n2)C1=O	1%	27%
Cc1cc(NCc2ccccc2Cl)n2cnnc2n1	16µM*	?
CCOc1ccccc1CNCc1c(C(=O)O)n(Cc2ccccc2)c2cc(OC)ccc12	1%	-21%
CC(C)CCn1c(N2CCN(Cc3c(F)cccc3Cl)CC2)nc2c1c(=O)[nH]c(=O)n2C	8%	16%
CCc1nc2ccccc2n1CCCCOc1ccccc1C	?	11µM*
O=C(NCc1ccc(-c2nc3ccccc3s2)o1)c1ccc(F)cc1F	-25%	10%
Cn1c(=O)c2c(nc(NCCc3ccc(F)cc3)n2Cc2ccc(F)cc2)n(C)c1=O	-9%	-1%
Cc1cc(C)cc(Nc2cc(C)nc3nncn23)c1	33%	36%
Cc1ccc(C(=O)/C=C/c2ccc(-c3ccc(C)c(Cl)c3)o2)cc1	11%	35%
O=C(Nc1cccc(S(=O)(=O)N2CCOCC2)c1)c1ccc(OCc2cn3ccccc3n2)cc1	?	32µM*
CCOc1cc(Br)c(/C=C2/NC(=O)NC2=O)cc1OC	?	2.8µM*
O=C1CC(O)=C(Br)O1	3%	15%
SMILES	FMDV Renilla	FMDV antiviral
Nc1nc2c(s1)C(c1cc(Cl)ccc1F)CC(=O)N2 (stereo not drawn)	-6%	11%
CSc1ncc(Cl)c(C(=O)N(Cc2ccc(C)cc2)C2CCS(=O)(=O)C2)n1 (stereo not drawn)	19%	-14%
Cc1[nH]c2ccccc2c1C(=O)C(C)OC(=O)c1ccc2c(c1)NC(=O)CS2 (stereo not drawn)	?	35µM*
O=C(CSc1nc2ccccc2o1)Nc1cc(Cl)cc(Cl)c1	?	-12%
CCCCCn1c(=N)n(CC(O)COc2cccc(C)c2)c2ccccc21 (stereo not drawn)	25µM*	?
COc1ccc(NC(C)=O)cc1NC(=O)c1cc(-c2ccco2)nc2ccccc12	31%	62%
O/N=C(\c1ccc(O)cc1O)c1ccccc1F	24%	94%
CCc1c(C)sc2c1CCN(Cc1ccccc1C#N)C2c1ccccc1 (stereo not drawn)	16%	18%
O=C(CN1CCN(c2ncccn2)CC1)N1N=C(c2cc3ccccc3o2)CC1c1ccco1 (stereo not drawn)	-9%	102%
COc1ccc(C)cc1NS(=O)(=O)c1ccc(-c2cnc(C3CC3)o2)cc1	16µM*	14µM*
CC(Oc1ccc(F)cc1)C(=O)Nc1nc(-c2ccc(F)cc2)ns1 (stereo not drawn)	22µM*	22µM*
CCNC(=O)NC(=O)C(C)Oc1ccc(C(=O)c2ccc(Cl)cc2)cc1 (stereo not drawn)	?	13µM*
Fc1ccc(/C=N/Nc2cc(C(F)(F)F)ccc2Cl)cc1	8%	4%
